In PubChem BioAssay AID1671189 (National Center for Advancing Translational Sciences (NCATS), 2021) one finds Potency data, which are given here for 53 molecules.

Molecules are shown by their SMILES. Screen size: about 1,100 compounds; about 70 (6%) were called active. Where a call stands in place of a potency, no number is given. About 22% were inconclusive and are not listed. The call rests on the fitted dose curve; in most records, active means well fitted curve in the direction sought with a large enough effect; inconclusive means small, poorly fitted or top-dose-only effect, or another doubt; inactive means no such curve, though single readings can be large or run the other way. The sample as a whole holds a higher share of actives than the screen did.
Potency means the concentration at half of the fitted maximal effect.

The assay deals with Polyunsaturated fatty acid lipoxygenase ALOX12 (Homo sapiens) (UniProt P18054). Briefly: Confirmatory qHTS assay for inhibitors of human arachidonate 12S-lipoxygenase (ALOX12): Round 2. As to conditions: purified human 12-LOX, xylenol orange absorbance; series mostly up to 125 µM. The text has this: Assay Provider: Theodore R. Holman Ph.D. University of California, Santa Cruz, California Human lipoxygenase 12hLO is a member of the closely related lipoxygenase family of enzymes which catalyze the site-specific oxidation of arachidonic acid to various hormone precursor molecules and as such is a candidate for drug development in a variety of disease areas, such as cancer and inflammation. Inhibition of 12hLO activity was screened by utilizing arachidonic acid as a substrate. The extent of hydroperoxide product formation was measured by a secondary chromogenic reaction in which xylenol orange (XO, Sigma-Aldrich, cat. number 39,818-7) reacts with the ferric ions produced from the reaction between the hydroperoxide and ferrous ions. The Fe (III)-XO complex is characterized with red-shifted absorbance at 560 nm. A purified preparation of human 12hLO was supplied by Dr. Holman laboratory, University of California, Santa Cruz.
Chain of Polyunsaturated fatty acid lipoxygenase ALOX12 (Homo sapiens) (P18054 whole entry, looked up): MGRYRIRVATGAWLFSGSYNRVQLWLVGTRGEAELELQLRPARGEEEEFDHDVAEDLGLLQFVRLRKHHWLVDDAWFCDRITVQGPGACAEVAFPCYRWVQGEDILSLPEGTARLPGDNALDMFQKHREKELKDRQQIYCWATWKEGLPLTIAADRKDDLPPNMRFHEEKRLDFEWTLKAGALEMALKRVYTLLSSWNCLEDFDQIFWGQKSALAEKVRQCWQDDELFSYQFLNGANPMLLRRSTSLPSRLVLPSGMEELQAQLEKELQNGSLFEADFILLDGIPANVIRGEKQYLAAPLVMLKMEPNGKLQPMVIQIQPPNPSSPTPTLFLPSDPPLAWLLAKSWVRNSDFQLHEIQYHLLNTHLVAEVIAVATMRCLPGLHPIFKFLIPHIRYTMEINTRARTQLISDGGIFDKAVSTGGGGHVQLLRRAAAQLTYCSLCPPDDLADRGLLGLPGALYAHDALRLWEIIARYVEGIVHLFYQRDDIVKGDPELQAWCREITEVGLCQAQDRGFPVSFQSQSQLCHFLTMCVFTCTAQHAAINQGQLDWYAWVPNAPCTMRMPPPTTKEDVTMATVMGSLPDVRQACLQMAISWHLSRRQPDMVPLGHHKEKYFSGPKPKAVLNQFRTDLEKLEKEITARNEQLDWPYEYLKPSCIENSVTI
PROTOCOL TABLE SEQUENCE No. (e.g., 1, 2, 3, etc.); […] (e.g., Cells, Incubation, Reagent, etc.); VALUE; DESCRIPTION 1; Enzyme; 3 uL; 150 nM 12hLO enzyme solution dispensed in 1536-well Greiner black, clear bottom plates. 2; Compound; 23 nL; compounds and controls were added. 3; Incubate; 15 min; room temperature. 4; Substrate; 1 uL; 40 uM arachidonic acid (final concentration). 5; Incubate; 30 min; room temperature. 6; Reagent; 4 uL; Fe-XO solution was added to each well. 7; Incubation; 30 min; room temperature 8; Detector; absorbance; Read 1 at 405 nm absorbance using ViewLux (PerkinElmer) CCD imager. 9; Detector; absorbance; Read 2 at 573 nm absorbance using ViewLux (PerkinElmer) CCD imager. NOTES (numbers refer to sequence above) 1; 150 nM 12hLO (final concentration) in buffer solution (25 mM Hepes, 0.01% Triton X-100, pH 7.0) was dispensed in columns 1, 2, 5-48. Column 1 is neutral (100% activity). Buffer only was dispensed in columns 3 and 4 as no enzyme negative controls. The plates were covered with metal lids with gas-exchange holes. 2; Compounds were pin transferred via a Kalypsys Pin Tool (Wako USA) in column 5 - 48. Control compound was transferred in column 2, titration of nordihydroguaiaretic acid (NDGA, Sigma-Aldrich, N5023) with top concentration of 20 mM in DMSO then 1:3 dilution in duplicate. Dilution factor of 23 nL into 4 uL final assay volume. 3; Covered assay plates were incubated for 15 min at room temperature. 4; Substrate was added to start the reaction; 40 uM arachidonic acid (Sigma-Aldrich, St. Louis, MO) was dispensed throughout the plate. 6; Chromogenic detection reagent solution (divalent iron/xylenol orange, Fe-XO) was added to each well: 200 uM xylenol orange, 300 uM ferrous ammonium sulfate prepared freshly in 50 mM sulfuric acid. 8, 9; Two absorbance readouts were obtained at 405 nm and at 573 nm using a ViewLux high-throughput CCD plate imager (PerkinElmer). The 573 to 405 (Read 2 / Read 1) absorbance ratio was used to compute reaction progress.
Regarding `COc1ccc(N=C2S[C@H]3[C@H]([C@@H](O)[C@H](O)C[C@@H]3C(N)=O)N2CC2CCCCC2)cc1`, the Potency entry was “inactive”. As for `O=C(C1CCCC1)N1CC2(CCN(Cc3ccc(Cl)cc3)C2)Cc2ccccc21` (stereo not drawn), the figure is 6.22 µM (active); as for `Cn1nc(C2CCNC2)c2c(C(=O)NC3CC3)cc(C3CC3)nc21` (stereo not drawn), “inactive”. For `O=C1Nc2ccccc2C12CCN(Cc1ccccc1)C2` (stereo not drawn) the value was “inactive”; for `Clc1ccc(NCCN2CCCC2)cc1`, 90.2 µM (active). As for `O=C(OCC#CCSc1nnc(-c2cccc3ccccc23)o1)c1sccc1Cl`, the entry is “inactive”; as for `CC(C)C[C@@H](N)C(=O)O`, “inactive”; as for `c1ccc(COCCCc2cnc[nH]2)cc1`, “inactive”. Regarding `Cn1nc(C2CCNC2)c2c(C(=O)NCc3ccncc3)cc(C3CC3)nc21` (stereo not drawn), the Potency entry was “inactive”. As for `O=C1NCc2ccccc2CC12CCN(Cc1ccc(Cl)cc1)C2` (stereo not drawn), the figure is 27.5 µM (active); as for `CCCCN1C(=O)[C@@H]2C[C@@H](O)CN2C2(CN(Cc3cnc[nH]3)C2)C1=O`, “inactive”; as for `CN(C)CCCC(=O)N1Cc2ccccc2CC2(CCCCN2Cc2ccccc2)C1` (stereo not drawn), “inactive”. As for `CC(=O)N1CCC2(CC1)CN(C(=O)Cc1csc(N)n1)Cc1ccccc1O2`, the entry is “inactive”; as for `O=C(c1ccccc1)N1CCn2c(nnc2C2CCNCC2)C1`, “inactive”. `CN1CC(=O)N(C2CCNC2)Cc2c(NCC3(O)CCCCC3)ncnc21` (stereo not drawn): the Potency result was “inactive”.

For the molecule `CC(C)c1ccc(CNC(=O)C2CCN(c3cc(C(F)(F)F)ncn3)CC2)cc1`, the Potency result was “inactive”. As for `O=C(O)CCCC(=O)N1Cc2ccccc2CC2(CCCN2Cc2ccccc2)C1` (stereo not drawn), the entry is “inactive”.

As for `O=C1Nc2ccccc2CC12CN(CC1CCCC1)C2`, the Potency entry is “inactive”. As for `O=C1NCc2ccccc2CC12CCN(Cc1ccc(Cl)o1)C2` (stereo not drawn), the entry is “inactive”; as for `O=C(N1CCCC1)N1CCn2c(nnc2-c2cncc(Br)c2)C1`, “inactive”.

For `O=C(O)CCC(=O)N1Cc2ccccc2CC2(CCCN2Cc2cccnc2)C1` (stereo not drawn), the Potency result is “inactive”.

As to `N[C@@H]1CC[C@H](C(=O)N2CCC(c3nccn3Cc3ccncc3)CC2)C1`, the Potency result is “inactive”.

With `CNCCN1C(=O)CC[C@H]2CN(C(=O)c3ccc(Cl)cn3)CC[C@H]21`, the Potency result is “inactive”. Regarding `O=Cc1ccc(-c2ccc(O)cc2)cc1`, the Potency result is “inactive”. For `CCCc1nc(C)cc(N2CCC(NCCc3ccc(Cl)cc3)CC2)n1` the value was 2.24 µM (active); for `C[S+](=O)([O-])N1Cc2ccccc2OC2(CCN(C(=O)c3ccc(N)nc3)CC2)C1`, “inactive”; for `O=C(c1ccc(C(F)(F)F)cc1)N1CCc2nc(C3CC3)nc(-c3ccc(Cl)cc3)c2C1`, “inactive”. With `CCC(=O)NC(c1cccs1)c1cc([N+](=O)[O-])c2cccnc2c1O` (stereo not drawn), the Potency is 6.11 µM (active).

`O=C1NCc2ccccc2CC12CCN(Cc1ccc(Oc3ccccc3)cc1)C2` (stereo not drawn): the Potency was 55.5 µM (active). As for `C=CCNC(=O)[C@@H]1Cc2cn(CC#CC)c3cccc(c23)[C@H](CC(C)C)N1`, the entry is “inactive”; as for `Cc1cc(C(=O)NC2CCNCC2)c2c(C3CCNCC3)noc2n1`, “inactive”. `COc1cccc(CNc2ccc([S+](=O)([O-])Nc3cc4ccccc4s3)cc2)c1O`: the Potency was 19.3 µM (active). `NCc1ccc(-c2cccc(O)c2)cc1`: the Potency entry was “inactive”. As for `c1cc(NCCN2CCCC2)ccn1`, the entry is “inactive”; as for `CN1CC(=O)N(C2CCNCC2)Cc2c(NCCc3cccc(F)c3)ncnc21`, “inactive”; as for `O=Cc1cccc(N2CCN(C(=O)c3ccc4c(c3)OCO4)CC2=O)c1`, “inactive”. For `CC1CCCN(c2ncnc3c2CN(C2CCCNCC2)C(=O)CN3C)C1` (stereo not drawn), the Potency result was “inactive”.

With `O=c1n(-c2cccc(Cl)c2)nc2n1CCN([S+](=O)([O-])c1ccccc1)C2`, the Potency result was “inactive”. For `c1ccc(NCCN2CCCC2)cc1` the value was “inactive”; for `O=C(Nc1ccc(Oc2ccccc2)cc1)O[C@@H]1CO[C@H]2[C@@H]1OC[C@@H]2NS(=O)(=O)c1ccc(Cl)cc1`, 5.01 µM (active).

On to `O=C(NC1CCCCC1)O[C@@H]1CO[C@H]2[C@@H]1OC[C@@H]2n1nnnc1SCc1ccco1`, for which the Potency is 7.08 µM (active). For `CC(C)NC(=O)N1CCC2(CC1)CN(C(=O)Cc1c[nH]c3ccccc13)CCO2`, the Potency result was “inactive”. For `CC(C)C(=O)N1Cc2ccccc2CC2(CCCCN2CC2CCNC2)C1` (stereo not drawn) the value was “inactive”; for `CN1C(=O)[C@@H]2C[C@@H](CN2C2CCCC2)Oc2ccccc21`, “inactive”; for `O=C(c1ccccn1)N1CCn2c(nn(-c3ccc(Cl)cc3)c2=O)C1`, “inactive”.

`COc1ccccc1-c1ccc(CN2CCCC(c3nc4ccc(F)cc4c(=O)[nH]3)C2)cc1` (stereo not drawn): the Potency result was “inactive”. As for `C#CCN(C)C(=O)[C@@H]1CCCN1[C@H](CC(C)C)C(=O)NC`, the Potency result was “inactive”. For `Cc1ccc(C(=O)N2CCn3c(nnc3C3CCNCC3)C2)cc1` the value was “inactive”. With `COc1cccc(-c2ccc(CN)cc2)c1`, the Potency entry is “inactive”. For `CC(=O)NC1(C)CCN(Cc2cnc(-c3ccccc3OCc3ccccc3)s2)CC1`, the Potency is 4.47 µM (active). For `CCC(=O)N1Cc2ccccc2CC2(CCCN(CC3CCNCC3)C2)C1` (stereo not drawn) the value was “inactive”; for `O=c1[nH]c(C2CCCN(Cc3ccc(-c4cc(F)cc(F)c4)cc3)C2)nc2ccc(F)cc12` (stereo not drawn), “inactive”.

Take `O=C1NC2(Cc3ccccc31)CN(C(=O)c1ccc3c(c1)OCO3)C2`: the Potency result is “inactive”.
